Test results reported in PubChem BioAssay AID623870 (Broad Institute, 2012).
About 2,600 (0.67%) of roughly 390,000 compounds were called active. What follows is part of a selection rich in actives, with near analogues and random picks from the rest. Unmarked numbers belong to inactive results.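 Rule for the calls: active = mean inhibition of replicates at least 50% and at least half of replicates each reaching 50%; inconclusive = half or more replicates reach 50% but mean below 50%; inactive = the rest.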

target: Transforming acidic coiled-coil-containing protein 3 (Homo sapiens) (UniProt Q9Y6A5); assay: disruptors of ARNT/TACC3 protein interaction, primary screen, biochemical, AlphaScreen, single concentration (AID 623870); conditions: AlphaScreen His-ARNT PAS-B/GST-TACC3 binding, luminescence; at 9.99 µM; hits give high values; TACC3 fragment carries E629A point mutation;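 note: 0% = complete ARNT plus TACC3 wells and 100% = ARNT alone without TACC3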

Row | SMILES | inhibition
1 | CCOC(=O)C1CCN(S(=O)(=O)c2c(C)noc2C)CC1 | -6.32%
2 | Cc1ccccc1NC(=O)CSC1=NCCN1 | -6.23%
3 | O=c1nc2s/c(=C\c3ccco3)c(=O)n2nc1Cc1ccccc1 | 67.7% (active)
4 | O=C(C[C@@H]1C[C@@H]2c3cc(NC(=O)C4CCC4)ccc3O[C@@H]2[C@@H](CO)O1)NCc1ccccc1 | -8.97%
5 | COc1ccccc1C(=O)Nc1ccc2c(c1)C(=O)N(C)C[C@@H](OC)[C@@H](C)CN(C)[C@H](C)CO2 | 5.81%
6 | Cc1nc2ccccc2nc1N/N=C/c1ccc(O)cc1O | 69.6% (active)
7 | O=C(CCCO)N/N=C/c1cc(Br)ccc1O | 80.7% (active)
8 | COc1ccccc1-c1cccc(-c2nc(C(=O)N3CCN(C)CC3)cc3c2[C@H](CCO)N([S@@](=O)C(C)(C)C)C3)c1 | 51.3% (active)
9 | O=C(NCCCn1ccnc1)c1cc(Br)c(Br)s1 | 15.4%
10 | COc1ccc(S(=O)(=O)Nc2ccc3c(c2)CC(=O)N([C@H](C)CO)C[C@H](C)[C@H](CN(C)CC2CC2)O3)cc1 | -8.43%
11 | COc1cccc(C(CC(=O)NCCN2CCOCC2)NS(=O)(=O)c2ccc(C)cc2)c1OC (stereo not given) | -9.59%
12 | COc1ccccc1S(=O)(=O)N1CC[C@H]2[C@@H](CO)N(C)c3ccc(C#Cc4ccccc4)cc3[C@H]21 | 9.34%
13 | CN1[C@@H]2c3ccc(-c4cccc(F)c4)c(=O)n3C[C@@H]2[C@@H](CO)[C@@H]1C(=O)NC1CCC1 | -9.74%
14 | C[C@@H]1CN([C@@H](C)CO)C(=O)c2cc(NC(=O)Cc3ccccc3)ccc2O[C@@H](C)CCCCO[C@H]1CN(C)C(=O)Nc1cccc2ccccc12 | 1%
15 | COc1cccc(NC(=O)C[C@H]2CC[C@@H]3[C@H](COc4ccc(NC(C)=O)cc4C(=O)N3C)O2)c1 | 13%
16 | Oc1ccc(Br)cc1/C=N/Nc1ccccn1 | 44.2% (active)
17 | CO[C@@H]1CN(C)C(=O)c2cc(NC(=O)C3CCOCC3)ccc2OC[C@H](C)N(Cc2cccnc2)C[C@@H]1C | -4.7%
18 | CC(OC(=O)CN1C(=O)COc2ccccc21)C(=O)NCc1ccc(F)cc1 (stereo not given) | -23.2%
19 | CNC[C@@H]1OCCCC[C@H](C)Oc2ccc(NS(=O)(=O)c3ccc(F)cc3)cc2C(=O)N([C@@H](C)CO)C[C@@H]1C | -1.03%
20 | Cc1n[nH]c(=O)nc1N/N=C/c1cccs1 | 67.8% (active)
21 | O=C(c1cccs1)N(C(=O)c1cccs1)c1ccccn1 | 0.575%
22 | Cn1c(=NC(=O)c2ccc3c(c2)OCCO3)sc2cc(S(C)(=O)=O)ccc21 | -1.86%
23 | C[C@@H]1CN([C@H](C)CO)C(=O)c2cc(NC(=O)Nc3ccccc3)ccc2O[C@@H](C)CCCCO[C@@H]1CN(C)S(=O)(=O)c1ccc(F)cc1 | -3.52%
24 | CN(C)C(=O)c1cccc(-c2ccc3c(c2)[C@H]2[C@H](CCN2S(=O)(=O)c2cn(C)cn2)[C@@H](CO)N3)c1 | 0.583%
25 | CCOc1ncccc1C(=O)NCCc1ccc(OC)cc1 | 3.87%

Row | SMILES | inhibition
26 | COc1ccc(S(=O)(=O)Nc2cccc3c2O[C@@H](CN(C)S(=O)(=O)c2ccccc2)[C@@H](C)CN([C@@H](C)CO)C3=O)cc1 | 1.77%
27 | CCN(CC)c1ccc(/C=N/Nc2nc(C)cc(C)n2)c(O)c1 | 69.4% (active)
28 | Cc1ccsc1/C=N/NC(=O)Cc1cc(=O)[nH][nH]1 | 1.12%
29 | C[C@H](CO)N1C[C@H](C)[C@H](CN(C)C(=O)Cc2ccccn2)Oc2ncc(-c3cncnc3)cc2C1=O | -0.547%
30 | O=C(C[C@@H]1CC[C@@H]2[C@H](COC[C@@H](O)CN2Cc2ccc(F)cc2)O1)NCc1ccncn1 | -1.34%
31 | Nc1nnnn1/N=C/c1cc([N+](=O)[O-])ccc1O | 75.7% (active)
32 | CC(NC(=O)COc1cccnc1[N+](=O)[O-])c1ccc(Cl)cc1Cl (stereo not given) | 1.05%
33 | C[C@@H]1CCCCO[C@H](CN(C)C(=O)CCC(F)(F)F)[C@@H](C)CN([C@@H](C)CO)C(=O)c2cc(NC(=O)c3ccncc3)ccc2O1 | 11%
34 | CCNC(=O)[C@H]1[C@H](CO)[C@H]2Cn3c(ccc(-c4cccc(OC)c4)c3=O)[C@H]2N1Cc1nccs1 | -9.07%
35 | C[C@H](CO)N1C[C@H](C)[C@@H](CN(C)C)Oc2ccc(NS(=O)(=O)c3cccs3)cc2C1=O | -4.47%
36 | CC=Cc1ccc2n(c1=O)C[C@H]1[C@H](CO)[C@@H](C(=O)NC3CCCC3)N(Cc3ccncc3)[C@@H]21 (mixture of isomers) | 7.61%
37 | O=C(N/N=C/c1cccc2cccnc12)[C@H]1C[C@@H]1c1ccccc1 | 73.3% (active)
38 | C/C(=N\Nc1nc(N2CCOCC2)nc(N2CCOCC2)n1)c1ccc([N+](=O)[O-])cc1 | 15.4%
39 | COC(=O)C[C@@H]1CC[C@@H]2[C@H](COc3ccc(NC(=O)c4ccccc4OC)cc3C(=O)N2C)O1 | -6.13%
40 | ON=C1/C(=N\O)CC2(C/C1=N/O)OCCO2 | 59% (active)
41 | C[C@@H]1CN([C@@H](C)CO)C(=O)c2cc(NC(=O)Cc3ccccc3)ccc2O[C@@H](C)CCCCO[C@H]1CN(C)C(=O)Cc1ccccc1 | -2.35%
42 | CCOc1cc(/C=N/n2cnnc2)c(Br)cc1O | 7.91%
43 | CO[C@H]1O[C@H](CO)[C@@H](OC(=O)Nc2ccccc2-c2ccccc2)[C@H](OC(=O)Nc2ccccc2)[C@H]1OC(=O)Nc1ccccc1 | 0.749%
44 | CCCNC(=O)N(C)C[C@H]1Oc2ncc(-c3cccc(C#N)c3)cc2C(=O)N([C@@H](C)CO)C[C@@H]1C | -5.02%
45 | C[C@H]1CN([C@@H](C)CO)C(=O)c2cc(C3=CCCC3)cnc2O[C@@H]1CN(C)C(=O)c1ccccc1 | -1.02%
46 | O=C([C@H]1[C@H](CO)[C@H]2Cn3c(ccc(-c4ccccc4)c3=O)[C@@H]1N2Cc1cccnc1)N1CCOCC1 | 42.2%
47 | CCOC(=O)c1nn(-c2cccc(C)c2)cc1C(=O)c1ccccc1 | 25.6%
48 | Cc1noc(C)c1NC(=O)Nc1ccc2c(c1)CC(=O)N([C@@H](C)CO)C[C@@H](C)[C@H](CN(C)Cc1ccc(Oc3ccccc3)cc1)O2 | 15.6%
49 | COc1ccc(S(=O)(=O)N(C)C[C@H]2Oc3ccc(NC(=O)CCC(F)(F)F)cc3CC(=O)N([C@H](C)CO)C[C@@H]2C)cc1 | 14.1%
50 | C[C@@H]1CN([C@H](C)CO)C(=O)Cc2cc(NC(=O)CCCN(C)C)ccc2O[C@H]1CN(C)CC1CCCCC1 | 0.403%

Row | SMILES | inhibition
51 | O=C(N[C@@H]1CC[C@H](CCn2cc(-c3ccccn3)nn2)O[C@@H]1CO)c1ccccc1 | 87.5% (active)
52 | O=C(Nc1ccc(S(=O)(=O)N2CCOCC2)cc1)c1ccc2ncsc2c1 | 8.14%
53 | Cc1cccc(NC(=O)C(C)N2C(=O)C3C4CC(C(Br)C4Br)C3C2=O)c1 (stereo not given) | 5.02%
54 | O=C1O[C@@H](c2ccccc2)[C@@H](c2ccccc2)N2[C@@H](c3ccccc3OCCO)[C@]3(C(=O)Nc4ccccc43)[C@@H](C(=O)N3CCCCCCC3)[C@H]12 | 29.4%
55 | O=S(=O)(c1ccccc1)N1C[C@@H]2[C@H](c3ccccc31)[C@H](CO)N2Cc1ccccn1 | 32.5% (active)
56 | C[C@H](CO)N1C[C@H](C)[C@H](CN(C)C(=O)NC2CCCCC2)Oc2c(NC(=O)C3CC3)cccc2C1=O | -12.2%
57 | CC=Cc1ccc2n(c1=O)C[C@@H]1[C@@H](CO)[C@H](C(=O)NCC3CC3)[C@H]2N1C(=O)c1ccccc1 (mixture of isomers) | -1.91%
58 | C[C@H]1CN([C@@H](C)CO)C(=O)c2c(c3ccccc3n2C)-c2ccccc2CO[C@H]1CN(C)S(=O)(=O)c1ccc(C#N)cc1 | 11.3%
59 | CN(C)C(=O)C[C@@H]1CC[C@@H](NS(=O)(=O)c2ccccc2)[C@H](CO)O1 | 1.05%
60 | C[C@H]1CN([C@@H](C)CO)C(=O)c2cccc(NC(=O)Nc3ccccc3)c2O[C@H]1CN(C)Cc1ccc(C(F)(F)F)cc1 | 7.66%
61 | COC(=O)C1=C(C)NC2=C(C(=O)c3ccccc32)C1c1ccc(-c2ccc(C(=O)O)cc2)o1 (stereo not given) | 65.4% (active)
62 | Cc1cc(C(=O)OCC(=O)NCc2ccco2)c(C)n1-c1ccccc1 | -8.94%
63 | Cc1cc(C(=O)NC2CCN(Cc3ccccc3)CC2)n[nH]1 | -0.213%
64 | C/C(Cc1ccccc1)=N\NC(=O)CNC(=O)c1ccccc1Cl | 4.6%
65 | CCS(=O)(=O)Nc1ccc2c(c1)C(=O)N(C)[C@@H]1CC[C@H](CC(=O)N[C@H]3CCN(Cc4ccccc4)C3)O[C@@H]1CO2 | 4.57%
66 | COc1ccccc1-c1cnc2c(c1)C(=O)N([C@H](C)CO)C[C@@H](C)[C@@H](CN(C)Cc1ccncc1)O2 | -5.7%
67 | Cc1coc2c1c(C)cc1oc(=O)c(CC(=O)NCC(=O)N[C@H](C(=O)O)C(C)C)c(C)c12 | 2.88%
68 | CC1=NN(c2ccc(Cl)c(C(=O)O)c2)C(=O)/C1=C/c1ccc(-c2ccccc2[N+](=O)[O-])o1 | 29.2% (active)
69 | Cn1c(=NC(=O)c2ccco2)sc2cccc(F)c21 | -2.41%
70 | COc1cc(C(=O)NCc2ccc(-n3cccc3)cc2)cc(OC)c1OC | -1.7%
71 | Oc1c(CN2CCN(c3ccc(F)cc3)CC2)cc(Cl)c2cccnc12 | 73.2% (active)
72 | O=C(CC1CC1)N1[C@H](CO)[C@@H]2c3ccccc3N(S(=O)(=O)c3ccc(F)cc3)C[C@@H]21 | -6.11%
73 | COCC(=O)Nc1ccc2c(c1)OC[C@@H](C)N(C(=O)c1cnccn1)C[C@H](C)[C@H](OC)CN(C)C2=O | -8.24%
74 | CCCN1[C@H](C(=O)N[C@H](C)c2ccccc2)[C@@H](CO)[C@@H]2Cn3c(ccc(-c4cccc(F)c4)c3=O)[C@@H]21 | 2.44%
75 | Cc1c(NC(=O)C(=O)N/N=C/c2cccs2)c(=O)n(-c2ccccc2)n1C | 4.89%
